The results in this text go back to PubChem BioAssay.

Assay [1] can be described thus: compounds altering circadian rhythm period length – cell-based, LOPAC library, luminescence reporter (AID 2774).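 Note: values are relative to mean of DMSO wells on each plate.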 To be noted: circadian reporter cells, at 7 µM, actives lie on both sides.
The test system of assay [2] is Aerobactin synthetase IucA (Klebsiella pneumoniae). Description: inhibition of K. pneumoniae IucA enzyme – biochemical, Tocris library, absorbance (AID 1345561).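 Note: 100% = enzyme without compound and 0% = no enzyme.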 To be noted: purified IucA enzyme assay, absorbance (OD) read-out; stronger effect = lower value;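 tested at 8 µM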.
Assay [3] can be described thus: viability loss with induced miR-34 in A549 – imaging, A549 dox-inducible miR-34, nuclei and caspase counts, primary screen (AID 1347080;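 active = compounds whose cell count with miR-34 switched on is under 0.7 times the count with it off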). To be noted: A549 miR-34 inducible, Hoechst nuclei count, 48 h.
Assay [4] can be described thus: galactose survival enhancers in mitochondrial complex I cybrids – cell-based, galactose medium, ATP luminescence, primary screen (AID 1645843;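 active = z-score of at least 1.8 in each of two replicates, scored against plate mean and spread of sample wells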;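 note: positive z means more ATP and so rescue of galactose-driven cybrid death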). The conditions noted are these: complex I mutant cybrid cells, 72 h, stronger effect = higher value.
Assay [5] can be described thus: P. berghei load reduction in hepatocytes – cell-based, HepG2, luciferase luminescence, HepG2 viability, primary screen (AID 624349; in the data active = parasite load remaining mostly below about 12%, no sharp cut-off; inactive = mostly above about 10%;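 note: 100% = mean of DMSO negative control wells on the same plate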). To be noted: P. berghei liver stage in HepG2, luciferase luminescence, concentration not given here; parasite load remaining: stronger effect = lower value; viability: measured here: HepG2 viability without parasites.
Assay [6] can be described thus: signal quenchers or enhancers, Cy5 substrate/SSB – biochemical, NIH Clinical Collection, E. coli SSB, artefact control for HCV NS3 helicase inhibitor project (AID 743268). The conditions noted are these: Cy5-oligo bound E. coli SSB, fluorescence interference.
In assay [7] the test system is Hepatitis C virus NS3 helicase. Briefly: blockers of NS3h binding to DNA – biochemical, fluorescence polarization, NIH Clinical Collection, primary screen (AID 743270). To be noted: NS3 helicase binding to Cy5-dT15 DNA, stronger effect = higher value, concentration not given here. On the technique in general: Polarisation of emitted light reports the rotation of a fluorescent probe.

The target in assay [8] is Single-stranded DNA-binding protein (Escherichia coli (strain K12)) (UniProt P0AGE0). Briefly: SSB-ssDNA binding inhibitors – biochemical, fluorescence polarization, NIH Clinical Collection, counter-screen for HCV NS3 helicase inhibitor project (AID 743271; in the data active = inhibition above about 28%). The conditions noted are these: E. coli SSB-DNA binding, stronger effect = higher value, concentration not given here.
Assay [9] is described as follows: compounds distorting NS3 helicase fluorescence signal – biochemical, NIH Clinical Collection, artefact control for HCV NS3 helicase inhibitor project (AID 743272).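 Note: HCV NS3 helicase with a Cy5 labelled single stranded DNA probe.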 To be noted: fluorescence interference counterscreen, HCV NS3 helicase assay; stronger effect = lower value.
[10] abbreviates: stronger effect = lower value, cell number ratio, induced over uninduced.
The mark [11] stands for this setting: measured here: relative caspase fold change +Dox/-Dox.
Setting [12] is: measured here: total cells with miR-34 induction, stronger effect = lower value.
Setting [13] is: measured here: total cells without miR-34 induction.

Activity calls are given as the source filed them. Unless noted, the rule behind the calls is not given here.

The remaining activity is the signal under treatment as a percentage of the control signal. In the case of `CN1C2CCC1CC(OC(c1ccccc1)c1ccc(Cl)cc1)C2` (stereo not given), the period change in [1] is 0.035 h (inactive). Besides, the remaining activity in assay [2] is 92.9% (inactive). The fold change in [3] (setting [10]) is 0.909 (inactive); in assay [3] (setting [11]), 1.16. Further, the cell count in assay [3] (setting [12]) was determined as 4530; in assay [3] (setting [13]), 4990. For the same compound, the z-score in assay [4] was -1.1 (inactive).
Take `OC12C3C4CC5C6C4C1C6C(C53)N2CCc1cccc(F)c1` (stereo not given): the remaining activity in assay [2] is 98.4% (inactive). For the same compound, the values for the fold change in assay [3] (setting [10]) and in assay [3] (setting [11]) were 0.838 (inactive) and 1.86, respectively. The cell count amounted to 7940 in [3] (setting [12]) and 9480 in assay [3] (setting [13]). For the same compound, the z-score in [4] was 0.295 (inactive).
As to `Cc1nc(N)sc1CCN`, the remaining activity in assay [2] is 88.4% (inactive). Besides, the results for the fold change in [3] (setting [10]) and in [3] (setting [11]) were 0.919 (inactive) and 1.01, respectively. For the same compound, the cell count was 8020 in assay [3] (setting [12]) and 8730 in [3] (setting [13]). For the same compound, the z-score in [4] is 0.195 (inactive).
On to `OC(Cc1ccncc1)C(Cl)(Cl)Cl` (stereo not given), for which the remaining activity in [2] was 118% (inactive). In addition, the fold change in assay [3] (setting [10]) is 0.921 (inactive); in assay [3] (setting [11]) it was 0.736. Further, the figures for the cell count in [3] (setting [12]) and in assay [3] (setting [13]) were 9270 and 10100, respectively. In [4], the z-score was -0.53 (inactive).
Turning to `C=CCN1CC[C@]2(C)c3cc(O)ccc3CC1[C@@H]2C`, in assay [2], the remaining activity was 113% (inactive). For the same compound, the fold change was 0.961 (inactive) in assay [3] (stronger effect = lower value) and 0.641 in assay [3] (setting [11]). Moreover, the cell count in assay [3] (setting [12]) amounted to 8610; in [3] (setting [13]) it was 8960. In addition, the z-score in [4] was 0.05 (inactive).
Usually viability stands for a read-out of living cells in per cent, often relative to untreated cells. In the case of `O=C1NC(=O)c2c1c1c3ccccc3[nH]c1c1[nH]c3ccccc3c21`, in assay [5], the parasite load remaining was 79.1% (inactive). The viability in assay [5] was 159%. The remaining activity in assay [2] was 93.4% (inactive). Further, the fold change in [3] (stronger effect = lower value) was 0.78 (inactive); in assay [3] (setting [11]), 1.58. Also, the cell count in assay [3] (setting [12]) is 3660; in assay [3] (setting [13]), 4680. Further, in assay [4], the z-score is -0.6 (inactive).
For `C=CCN1C[C@H](C)N([C@H](c2ccc(C(=O)N(CC)CC)cc2)c2cccc(O)c2)C[C@H]1C`, the remaining activity in [2] was 99.4% (inactive). In addition, the fold change is 0.929 (inactive) in [3] (setting [10]) and 0.728 in assay [3] (setting [11]). Moreover, the cell count stood at 8160 in [3] (setting [12]) and 8780 in assay [3] (setting [13]). Also, the z-score in [4] is -0.17 (inactive).
For the compound `C[C@@H]1O[C@@H](O[C@@H]2C[C@@H](O)[C@]3(CO)[C@H]4[C@H](O)C[C@]5(C)[C@@H](C6=CC(=O)OC6)CC[C@]5(O)[C@@H]4CC[C@]3(O)C2)[C@H](O)[C@H](O)[C@H]1O`, in assay [2], the remaining activity was 107% (inactive). In addition, the figures for the fold change in assay [3] (setting [10]) and in assay [3] (setting [11]) were 0.807 (inactive) and 1.91, respectively. Further, the figures for the cell count in [3] (setting [12]) and in [3] (setting [13]) were 346 and 430, respectively. For the same compound, the z-score in assay [4] was -0.765 (inactive).
What is called inhibition is the drop in the measured response relative to a control, in per cent. `Oc1ccc2c3c1O[C@H]1c4[nH]c5ccccc5c4C[C@@]4(O)C(C2)N(CC2CC2)CC[C@]314`: the parasite load remaining in assay [5] was 46.5% (inactive). Further, the viability in [5] was 62.3%. For the same compound, the values for the fluorescence ratio in [6] and in [9] were 0.91 (inactive) and 0.89 (inactive), respectively. Further, the inhibition in assay [7] was -1.19% (inactive); in [8] it was -0.1% (inactive). The remaining activity in assay [2] is 101% (inactive). The results for the fold change in assay [3] (stronger effect = lower value) and in assay [3] (setting [11]) were 1.03 (inactive) and 0.989, respectively. For the same compound, the cell count came to 8920 in assay [3] (setting [12]) and 8700 in [3] (setting [13]). Also, the z-score in assay [4] was 0.53 (inactive).
Consider `C=C(C)CN1CC[C@]23c4c5ccc(O)c4O[C@H]2c2[nH]c4ccccc4c2C[C@@]3(O)C1C5`, for which the parasite load remaining in [5] was 2.83% (inactive). In addition, the viability in [5] amounted to 29.3%. For the same compound, the fluorescence ratio in assay [6] was 0.95 (inactive); in assay [9], 0.93 (inactive). In addition, the inhibition in [7] was -1.97% (inactive); in assay [8] it was 1.97% (inactive). Also, the remaining activity in assay [2] was 92% (inactive). The fold change in assay [3] (stronger effect = lower value) is 0.859 (inactive); in [3] (setting [11]) it was 0.814. The cell count amounted to 5020 in [3] (setting [12]) and 5850 in [3] (setting [13]). Moreover, the z-score in assay [4] was -0.785 (inactive).
